# Screens: PubChem, Center for Chemical Genomics, University of Michigan
# Dicer inh – inhibitors of Dicer pre-microRNA processing, primary screen, biochemical, cat-ELCCA, chemiluminescence; Endoribonuclease Dicer (Homo sapiens), Q9UPY3; cat-ELCCA pre-miR-21 Dicer processing; active compounds read high; z-score at 25 µM; 47,000 compounds, 6% hits; AID 1347074, 2019; in the data active = z-score above about 3, passing the limit was not always enough;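 note: plate controls were vehicle for no effect and no enzyme for full effect; higher signal means more uncleaved substrate so more Dicer inhibition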
# Target sequence (Q9UPY3 whole entry, looked up): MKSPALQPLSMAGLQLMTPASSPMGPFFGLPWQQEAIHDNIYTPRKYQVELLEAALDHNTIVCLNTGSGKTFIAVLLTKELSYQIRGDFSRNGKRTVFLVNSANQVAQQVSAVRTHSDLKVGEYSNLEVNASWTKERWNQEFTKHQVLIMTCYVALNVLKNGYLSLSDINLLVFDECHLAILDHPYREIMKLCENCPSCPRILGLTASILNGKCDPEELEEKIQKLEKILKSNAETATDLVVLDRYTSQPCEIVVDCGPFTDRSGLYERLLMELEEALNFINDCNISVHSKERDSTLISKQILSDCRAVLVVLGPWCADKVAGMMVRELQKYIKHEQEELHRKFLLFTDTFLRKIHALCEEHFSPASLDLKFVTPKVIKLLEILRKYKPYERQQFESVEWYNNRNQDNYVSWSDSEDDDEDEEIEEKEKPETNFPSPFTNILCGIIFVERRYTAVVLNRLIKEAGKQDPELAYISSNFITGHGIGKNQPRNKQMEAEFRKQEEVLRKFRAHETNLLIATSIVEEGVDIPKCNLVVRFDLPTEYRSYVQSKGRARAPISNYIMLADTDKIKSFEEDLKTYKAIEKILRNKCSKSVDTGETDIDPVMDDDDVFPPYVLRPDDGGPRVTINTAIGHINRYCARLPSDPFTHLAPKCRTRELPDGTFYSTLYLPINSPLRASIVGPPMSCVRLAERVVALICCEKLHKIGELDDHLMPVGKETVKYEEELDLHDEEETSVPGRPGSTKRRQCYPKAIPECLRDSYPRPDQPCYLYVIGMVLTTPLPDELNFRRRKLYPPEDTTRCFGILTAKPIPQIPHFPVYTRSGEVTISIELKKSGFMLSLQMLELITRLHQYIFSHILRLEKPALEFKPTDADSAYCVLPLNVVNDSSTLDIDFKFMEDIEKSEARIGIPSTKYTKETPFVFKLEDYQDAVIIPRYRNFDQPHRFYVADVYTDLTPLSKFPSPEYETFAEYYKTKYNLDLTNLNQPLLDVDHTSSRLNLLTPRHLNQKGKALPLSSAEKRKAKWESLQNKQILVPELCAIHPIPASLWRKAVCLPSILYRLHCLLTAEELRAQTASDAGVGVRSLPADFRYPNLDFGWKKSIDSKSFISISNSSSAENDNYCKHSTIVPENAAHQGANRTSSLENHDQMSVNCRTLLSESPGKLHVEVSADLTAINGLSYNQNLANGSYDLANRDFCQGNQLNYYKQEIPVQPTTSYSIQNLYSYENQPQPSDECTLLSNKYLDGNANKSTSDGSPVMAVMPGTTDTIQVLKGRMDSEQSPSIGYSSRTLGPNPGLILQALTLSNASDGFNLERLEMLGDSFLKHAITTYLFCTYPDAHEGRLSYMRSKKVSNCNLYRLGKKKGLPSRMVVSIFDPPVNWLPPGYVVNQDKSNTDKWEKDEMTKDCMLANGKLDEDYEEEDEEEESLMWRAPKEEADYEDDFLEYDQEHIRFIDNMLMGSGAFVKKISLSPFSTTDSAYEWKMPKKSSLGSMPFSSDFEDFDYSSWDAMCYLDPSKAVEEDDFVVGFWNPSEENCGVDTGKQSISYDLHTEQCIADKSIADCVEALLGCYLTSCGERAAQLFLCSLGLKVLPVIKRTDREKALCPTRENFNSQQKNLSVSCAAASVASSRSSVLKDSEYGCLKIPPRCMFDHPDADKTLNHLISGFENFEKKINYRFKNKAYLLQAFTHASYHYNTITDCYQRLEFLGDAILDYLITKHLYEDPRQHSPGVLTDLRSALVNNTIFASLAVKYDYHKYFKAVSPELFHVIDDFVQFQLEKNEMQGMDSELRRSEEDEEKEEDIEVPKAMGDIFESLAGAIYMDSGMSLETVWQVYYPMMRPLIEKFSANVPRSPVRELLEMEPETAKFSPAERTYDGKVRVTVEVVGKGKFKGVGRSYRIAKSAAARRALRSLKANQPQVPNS
# The depositor's hits bear a star. The full list was thinned out, with hits kept by preference.
SMILES,Dicer inh
C=CCNc1nc(C2(C)CC3(CC(COCCCCC)OC3=O)C(=O)O2)cs1 (centres undefined),-0.77
O=S(=O)(c1ccccc1)c1ccc(S(=O)(=O)N2CCCC2)s1,-0.58
COc1ccc(-c2cn3ccccc3n2)cc1,5.8*
O=[N+]([O-])c1cnc(N2CCOCC2)c(C(F)(F)F)c1,1.2
CC(Oc1cccc(Cl)c1)n1cncn1 (centres undefined),-0.52
Cc1ccc(NC(=O)CC(C)CC(=O)O)cc1 (centres undefined),1.2
Cc1cc(C)c(C(=O)CC(=O)c2ccccc2Cl)c(O)c1,1.4
CN(C)CCN1C(=O)C(=O)c2ccccc21,-1.5
COC(=O)Cn1nnc2sc3c(c2c1=O)CCCC3,1
CCCn1c(SCCO)nc2ccccc21,0.15
COc1ccc(C(=O)/C=C/Sc2nccc(C)n2)cc1,0.42
COc1ccccc1C1CC(=O)C2=C(C1)NC(C)=C(C(=O)OC(C)C)C2c1cccc(OC)c1OC (centres undefined),-1.8
CCc1ccc(CN(C)CCc2ccccn2)cc1,1.9
Cc1ccc(C2CC(C(F)(F)F)n3ncc(C(=O)O)c3N2)cc1 (centres undefined),0.54
O=C1N=C(c2ccccc2)C(C(=O)Nc2ccc(Br)cc2)=C1O,0.58
CC(=O)Nc1nc(C)c(-c2csc(Nc3ccc(O)cc3)n2)s1,-2.7
Cc1onc(-c2c(Cl)cccc2Cl)c1NC(=O)NNc1c(F)cccc1Cl,0.23
C/C(=C\C(=O)c1cccc(Cl)c1F)N(C)C,0.24
O=C(CSc1n[nH]c(-c2ccco2)n1)c1ccc(O)cc1O,10*
CCc1c(C#N)c(SCC(=O)NCc2ccc3c(c2)OCO3)nc2c1C(=O)CC(C)(C)C2,-0.1
CC1CC(C)CN(c2ccc(S(N)(=O)=O)cc2[N+](=O)[O-])C1 (centres undefined),-1.1
CCS(=O)(=O)c1ccc(O)c(NC(=O)CSCC(=O)O)c1,0.39
COc1cc(C2c3c(oc4cc(C)c(C)cc4c3=O)C(=O)N2c2ccc(C)cn2)ccc1O (centres undefined),15*
O=C(Nc1ccc(F)cc1F)c1ccc([N+](=O)[O-])o1,0.72
O=C(O)c1ccc2nc3c(nc2c1)-c1cccc2cccc-3c12,-0.45
SMILES,Dicer inh
Cc1cc(=O)oc2cc(NS(=O)(=O)c3ccc(F)cc3)ccc12,0.84
CSc1ccc([N+](=O)[O-])cc1-c1ccn(S(C)(=O)=O)n1,-1.1
CC1CN=C(SCc2ccc(Cl)cc2)N1 (centres undefined),2.3
Oc1ccccc1C1=NN2C(C1)c1ccccc1OC2c1ccccc1 (centres undefined),2.5
CCOc1ccc(C2C(C(=O)OCCOC)=C(C)N=C3SCCC(=O)N32)cc1OC (centres undefined),0.32
CCOCCOC(=O)C1=C(C)NC2=C(C(=O)CC(c3cccs3)C2)C1c1ccc(O)c(OC)c1 (centres undefined),5*
CCOC(=O)Nc1c(C(=O)OCC)[nH]c2ccc(F)cc12,2.8
CCOc1cccc(C2Nc3c(C)cccc3-c3cc(C)nn32)c1O (centres undefined),2.7
Cc1ccc2cc3c(nc2c1)N(c1ccccc1)CC3,-2.5
COC(=O)C1C(=O)NC(SCc2ccccc2)=C(C#N)C1c1ccccc1Cl (centres undefined),1.7
CCOC(=O)c1sc(N2C(=O)c3oc4ccc(C)cc4c(=O)c3C2c2ccc(O)cc2)nc1C (centres undefined),0.43
CC(C)N1C(=O)C(O)(CC(=O)c2ccc(-n3cccc3)cc2)c2ccccc21 (centres undefined),0.67
COC(=O)c1sccc1N/N=C(\C#N)S(=O)(=O)c1cccs1,7.2
COc1ccc(CCN2C(=O)C(Oc3ccccc3C)C2c2ccc3c(c2)OCO3)cc1 (centres undefined),1.8
Nc1ncnc2c1ncn2CCN1CCCCC1,-1.7
O=C(NNc1ccc(C(F)(F)F)cn1)c1ccc(Cl)c(Cl)c1,1.1
COC(=O)CSc1cc(C)nc(NC(C)=O)n1,0.03
CCOC(=O)c1sc(NC(=O)c2cncc(Br)c2)c(C(=O)OCC)c1C,12
COc1ccc2c(=O)cc(-c3cc(Br)cc4c3OCOC4)oc2c1,2.3
CN1C(=O)c2cccc3c(S(=O)(=O)Nc4ccc(C(=O)O)c(O)c4)ccc1c23,-1.7
COc1ccc(N2C(=O)CC(Sc3nnc(N)s3)C2=O)cc1 (centres undefined),-0.43
COC(=S)NC(=O)/C=C/c1ccccc1,3.5*
FC(F)(F)c1cc(Cl)cnc1N1CCN(C(c2ccccc2)c2ccccc2)CC1,-0.43
O=C(Cn1nnc(N2CCOCC2)n1)c1ccc(Cl)cc1,-0.12
CC12CN3CC(C)(CN(C1)C3c1ccc([N+](=O)[O-])o1)C2 (centres undefined),0.27
SMILES,Dicer inh
CC(C)(C)c1ccc(N=C(C#N)C2=C(O)c3ccccc3C2=O)cc1,3.1*
CCn1nc(C)c([N+](=O)[O-])c1C(=O)Nc1ccc(Cl)cc1,1.2
CCOc1ccc(S(=O)(=O)Nc2cc(Cl)c3oc4c(c3c2)C(=O)CCC4)cc1,1.2
Cc1c(CO)c2ccccc2n1Cc1ccc(Cl)cc1,-0.11
CCCN1C(=O)C(O)(CC(=O)c2ccc(C)o2)c2cc(Br)ccc21 (centres undefined),-0.06
CN1CCN(C(=O)c2cnn3c(C(F)(F)F)cc(-c4ccco4)nc23)CC1,1.1
O=C(O)c1ccc2nc3ccccc3nc2c1,-1.9
Cc1ccc(-c2nc(/N=C/NOC(=O)c3ccc([N+](=O)[O-])cc3)sc2C)cc1Cl,3.6*
COc1cc(OC)cc(-c2nc(-c3ccc(C)nc3OC)no2)c1,1.5
COc1ccc(C2CC(=O)c3cnn(-c4nc(C)cc(C)n4)c3C2)cc1OC (centres undefined),-0.72
COc1ccc(NS(=O)(=O)c2cccc(S(=O)(=O)c3ccc(Cl)cc3)c2)cc1,3.4*
Cc1ccc(-c2nc3cc(N)ccc3o2)cc1,4.7*
O=C1C=C(c2ccccc2)OC(c2ccc([N+](=O)[O-])cc2)O1 (centres undefined),-0.29
Brc1ccc(OCc2nc(-c3ccncc3)no2)cc1,-0.18
Cc1cccc(Nc2n[nH]c(=S)s2)c1,1.2
CC1CCCC(C)N1C(=O)CSc1nc(-c2ccco2)cc(C(F)(F)F)n1 (centres undefined),0.12
Cc1ccc2c(c1)C1C=CCC1C(c1ccccc1Cl)N2 (centres undefined),4.1*
COc1ccc(NC(=O)C(C)C2SC(=O)NC2=O)cc1 (centres undefined),0.13
COc1ccc(O)c(C2=NN3C(C2)c2ccccc2OC3c2cccc(F)c2)c1 (centres undefined),5.2*
CCN1C(=O)C2(/C(=C(/O)c3ccc(OC)cc3)C(=O)C(=O)N2CCOC)c2ccccc21 (centres undefined),0.23
Cc1ccc(CNCc2ccncc2)s1,0.9
Cc1cc(C)cc(N/C=C(\C#N)S(=O)(=O)c2ccc(Cl)cc2)c1,-1.1
O=C(CSc1nc(O)cc(=O)n1-c1ccccc1F)N1CCc2ccccc21,5.5*
O=C1NS(=O)(=O)c2ccc(Cl)cc2Sc2ccccc21,0.03
CN(C(=O)Nc1ccccc1)n1cnc2ccsc2c1=O,5.4*
O=C1Nc2ccccc2C1=NCCCN=C1C(=O)Nc2ccccc21,-1.2
Cc1cc(C)nc(Nc2nc3ccccc3o2)n1,4.6*
CC(=O)[C@@]12OC(C)(c3ccccc3)O[C@@H]1C[C@H]1[C@@H]3CCC4=CC(=O)CC[C@]4(C)[C@H]3CC[C@@]12C (some centres undefined),-0.12
COc1ccc(-c2c(C)oc3cc(O)cc(O)c3c2=O)cc1OC,2
CSc1nc(N)c(C#N)n1Cc1ccco1,1.1
